Data published in PubChem BioAssay AID504339 (National Center for Advancing Translational Sciences (NCATS), 2011).
The campaign covered roughly 390,000 compounds. About 17,000 (4.4%) were called active. About 8% were inconclusive and are not listed. Calls follow the shape of the dose curve; as a rule, active = well fitted inhibition curve with a large enough effect; inconclusive = small, poorly fitted or top-dose-only effect; inactive = no such curve, though single readings can be large or run the other way. The entries come from a sample that favours actives as a whole.

Biological target: Lysine-specific demethylase 4A (Homo sapiens) (UniProt O75164)
Sequence (O75164 whole entry, looked up, the tested form may be a part): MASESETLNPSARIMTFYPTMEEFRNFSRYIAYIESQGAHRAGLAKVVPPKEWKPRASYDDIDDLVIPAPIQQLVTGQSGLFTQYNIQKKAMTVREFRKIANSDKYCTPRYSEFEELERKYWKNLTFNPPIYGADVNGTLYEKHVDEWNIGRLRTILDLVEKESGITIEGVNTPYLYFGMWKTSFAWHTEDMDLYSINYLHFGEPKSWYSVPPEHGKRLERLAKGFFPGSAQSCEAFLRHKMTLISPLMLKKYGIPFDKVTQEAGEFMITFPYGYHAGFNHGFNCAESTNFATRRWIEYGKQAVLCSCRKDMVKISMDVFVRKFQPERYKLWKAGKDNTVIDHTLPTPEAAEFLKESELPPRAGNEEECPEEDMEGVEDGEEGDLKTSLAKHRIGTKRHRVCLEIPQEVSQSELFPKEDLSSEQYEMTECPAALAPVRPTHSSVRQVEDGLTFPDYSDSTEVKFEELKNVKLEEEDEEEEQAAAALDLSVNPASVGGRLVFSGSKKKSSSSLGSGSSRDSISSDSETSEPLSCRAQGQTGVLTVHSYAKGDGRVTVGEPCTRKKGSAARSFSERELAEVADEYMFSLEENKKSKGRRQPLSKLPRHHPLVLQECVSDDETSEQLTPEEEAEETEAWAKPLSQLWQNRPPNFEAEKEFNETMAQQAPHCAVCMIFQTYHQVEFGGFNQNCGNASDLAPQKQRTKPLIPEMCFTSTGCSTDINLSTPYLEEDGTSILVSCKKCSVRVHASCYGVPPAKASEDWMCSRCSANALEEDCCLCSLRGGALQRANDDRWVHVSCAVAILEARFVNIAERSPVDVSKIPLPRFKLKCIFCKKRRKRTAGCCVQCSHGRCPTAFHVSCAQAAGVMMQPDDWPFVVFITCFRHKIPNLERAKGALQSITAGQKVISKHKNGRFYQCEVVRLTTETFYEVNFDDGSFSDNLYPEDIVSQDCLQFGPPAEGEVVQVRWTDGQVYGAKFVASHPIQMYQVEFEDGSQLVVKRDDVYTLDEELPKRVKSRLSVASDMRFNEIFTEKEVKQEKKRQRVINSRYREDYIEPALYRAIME
Experiment: qHTS Assay for Inhibitors of JMJD2A-Tudor Domain; also: nearly all actives have a fitted effect of over 50% in size
Conditions: AlphaScreen JMJD2A-Tudor / H3K4me3 peptide binding; series mostly up to 114 µM; activity change, negative = inhibition: at the top concentration
% is scaled to controls: 0 for no effect and ±100 for the full control effect; potency is read from the fitted curve at half-maximal effect.

Compound	activity change, negative = inhibition	Potency
O=C(CN1C(=O)COc2ccccc21)Nc1ccc(F)cc1	–	50.1 µM (active)
COC(=O)c1cccc(Cn2nnc3sc4c(c3c2=O)CCC(C(C)(C)C)C4)c1 (stereo unspecified)	-4.09% (inactive)	–
COc1ccc(Cn2c(=O)[nH]c3cc(C(=O)N4CCN(C(=O)c5ccco5)CC4)ccc3c2=O)cc1	-15.6% (inactive)	–
Cc1cc(Br)ccc1NC(=S)NC1CCCC1	-10.3% (inactive)	–
CC(=O)Oc1ccc(OC(C)=O)c2c1C1C=CC2CC1	–	22.4 µM (active)
Cc1ccccc1CCNC(=O)C1CCN(c2nc3ccccc3nc2C(F)(F)F)CC1	-6.17% (inactive)	–
COCCCNC(=O)c1ccc(NC(=O)c2nsc3ccccc23)cc1	5.52% (inactive)	–
CN(C)c1cc(N)c2ccccc2n1 (tested in a mixture with another compound)	–	2.82 µM (active)
COC(=O)c1c(C)c(C)nc(N)c1C#N	-5.35% (inactive)	–
COc1ccc(-c2onc(C)c2C)cc1S(=O)(=O)NCC1CCN(Cc2cccc(F)c2)CC1	-17.2% (inactive)	–
COc1ccc(N2CCC(N3CCN(C)C(CCO)C3)CC2)cc1 (stereo unspecified)	-3.23% (inactive)	–
C#CCOCCOCCOCCNc1nc(N2CCN(C(=O)CCCCCCCCCCNC(=O)[C@H](CCCCN)n3cc(C)nn3)CC2)nc(N2CCN(C(=O)CCCCCCCCCCNC(=O)[C@H](CO)n3cc(CCCSC)nn3)CC2)n1	–	56.2 µM (active)
COc1ccc(-c2ccc(OC)c(C3C4C=CCC(C)C4C(=O)N3Cc3ccccc3)c2)cc1C (stereo unspecified)	-22.1% (inactive)	–
Cc1ccc(S(=O)(=O)N2CCC(N3CCCCCC3)CC2)cc1	–	0.891 µM (active)
CC(C(=O)O)n1cnc2sc3c(c2c1=O)CCCC3 (stereo unspecified)	-9.79% (inactive)	–
c1ccc(-c2ccccc2OCCN2CCCCC2)cc1	–	8.91 µM (active)
CSc1ccc(C2C(C(=O)Nc3ccccc3)=C(C)Nc3nc4ccccc4n32)cc1 (stereo unspecified)	-12.3% (inactive)	–
Cc1ccc2nc(COc3cccc(NC(=O)Nc4ccc(C)c(Cl)c4)c3)cc(=O)n2c1	-19.2% (inactive)	–
COc1ccccc1C(=O)N/C(=C/c1ccc2c(c1)OCO2)C(=O)Nc1cccc(C(=O)O)c1	-8.7% (inactive)	–
CCOc1cc2[nH]c(=S)n(CCN3CCCCC3C)c(=O)c2cc1OCC (stereo unspecified)	0% (inactive)	–
O=C(CN1CCN(Cc2ccc(Cl)cc2)C1=O)NCc1ccc(F)cc1	-17% (inactive)	–
COc1cccc(C(=O)N(Cc2cccc(Cl)c2)Cc2ccco2)c1	-9.03% (inactive)	–
CC1CCCN(S(=O)(=O)c2ccc(C(=O)Nc3nnc(-c4ccncc4)o3)cc2)C1 (stereo unspecified)	-35.7% (inactive)	–

Compound	activity change, negative = inhibition	Potency
Cc1[nH]c(N)nc(=S)c1CCCNc1ccccc1	–	50.1 µM (active)
CCNC(=S)N(CCc1c(C)[nH]c2ccc(C)cc12)Cc1ccco1	–	63.1 µM (active)
COC(=O)c1ccc(NC(=S)NN2CCOCC2)cc1	-4.79% (inactive)	–
Cc1ccc(Cl)cc1N1CCN(C(=O)C2CCC(CNS(=O)(=O)c3cccs3)CC2)CC1 (stereo unspecified)	-20.2% (inactive)	–
Cc1cccc(C(=O)N2CCN(S(=O)(=O)N3CCCCC3)CC2)c1	1.46% (inactive)	–
COc1ccc(CCC(=O)NCCc2csc(-c3ccc(Cl)cc3)n2)cc1	-11.2% (inactive)	–
Cc1cc(C)c2c(-c3ccc(F)cc3)c(C#N)c(=O)n(C)c2n1	-9.54% (inactive)	–
CCOc1ccc(-n2c(SCC(N)=O)nnc2-c2ccco2)cc1	–	20 µM (active)
COc1ccccc1N1CCN(/N=C\C(Br)=C\c2ccccc2)CC1	–	39.8 µM (active)
C#CCOCCOCCOCCNc1nc(N2CCN(C(=O)[C@H](CCC(=O)O)n3cc(C(N)CO)nn3)CC2)nc(N2CCN(C(=O)[C@H](Cc3ccc(O)cc3)n3cc(C(N)[C@H](C)CC)nn3)CC2)n1 (stereo partly specified)	–	28.2 µM (active)
CN(C)c1ccc(C2N(C)C(=O)c3ccccc3N2C)cc1 (stereo unspecified)	-33.6% (inactive)	–
O=C1CSC2(C(=O)N(Cc3ccccc3)c3ccccc32)N1c1cccc(F)c1 (stereo unspecified)	-8.97% (inactive)	–
O=C(CN1CCCCCC1)Nc1ccc(Br)cc1Br	79.5% (inactive)	–
CCc1ccc(CNCc2c(C(=O)O)n(Cc3ccc(F)cc3Cl)c3cc(OC)ccc23)cc1	-18.7% (inactive)	–
CCCC(=O)Nc1cc(C(=O)NCc2ccc(OC)cc2)ccc1S(=O)(=O)c1ccc(Cl)cc1	-12.5% (inactive)	–
Cc1cc(N2C(=O)C(=O)/C(=C(/O)c3ccccc3)C2c2cccc(Br)c2)no1 (stereo unspecified)	-28.3% (inactive)	–
CC(=O)N1CCN(C(=O)c2cc(-c3ccc(C)o3)nc3ccccc23)CC1	-10.9% (inactive)	–
Cc1ccc(C)c(NC(=S)NCC(c2cccnc2)N2CCOCC2)c1 (stereo unspecified)	-11.5% (inactive)	–
CC(=O)N1CCN(CC(=O)Nc2ccc(SC(F)F)cc2)CC1	-9.59% (inactive)	–
COc1cccc(Cn2c(SCc3ccc(C(=O)N4CCCCC4)cc3)nc3ccncc32)c1	-19.1% (inactive)	–
O=C(/C=C/c1ccccc1[N+](=O)[O-])OCC(=O)N1CCCC1	10.1% (inactive)	–
CCCN(CCC)c1nc2c(C)cccn2c(=O)c1/C=C1/SC(=S)N(Cc2ccco2)C1=O	–	35.5 µM (active)
CCC(C)NC(=O)Cn1c(=O)n(-c2ccc(Cl)cc2)c(=O)c2c3c(sc21)CCCC3 (stereo unspecified)	-4.1% (inactive)	–
